Reference: PMC5836133, “The intracellular immune receptor Rx1 regulates the DNA-binding activity of a Golden2-like transcription factor”
In all, about 16,000 sequences were measured (“e-score”: median about -0.044, highest 2% from about 0.38 on). This is one part of a sample in which the highest values are shown more often than they occur.

Molecular target: T1, GST-NbGlk1(82-244) (Nicotiana benthamiana)
T1 chain: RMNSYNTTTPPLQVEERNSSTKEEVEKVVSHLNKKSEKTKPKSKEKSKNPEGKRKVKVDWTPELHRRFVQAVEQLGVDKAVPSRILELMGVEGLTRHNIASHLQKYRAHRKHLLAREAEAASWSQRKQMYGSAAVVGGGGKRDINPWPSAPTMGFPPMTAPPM
Experiment: protein-binding microarray; NbGlk1 is a Golden2-like transcription factor of Nicotiana benthamiana; high values mean tight binding
Settings: protein: recombinant; tags: GST (pTH6838); dsDNA, one strand shown

Row | Sequence | binding signal
1 | AAAGATTG | 0.335 ± 0.0169 E-score
2 | ACGATTCG | 0.324 ± 0.025 E-score
3 | ATGGAAAT | 0.335 ± 0.0407 E-score
4 | AAATCAGG | 0.365 ± 0.0118 E-score
5 | AAGATCGC | 0.398 ± 0.00727 E-score
6 | AATATTGG | 0.202 ± 0.105 E-score
7 | AGTGGATA | 0.257 ± 0.0756 E-score
8 | AAATCTCA | 0.444 ± 0.0165 E-score
9 | ATCTCGGA | 0.36 ± 0.00407 E-score
10 | ATCGCGCA | 0.358 ± 0.0372 E-score
11 | ATCTTCAA | 0.303 ± 0.0183 E-score
12 | ATCCTAGA | 0.263 ± 0.0827 E-score
13 | ATTACATA | 0.267 ± 0.0926 E-score
14 | AAAACTTA | 0.223 ± 0.0511 E-score
15 | ATATCTCA | 0.3895 ± 0.00167 E-score
16 | ATTTCCGG | 0.295 ± 0.0475 E-score
17 | AAGATCCA | 0.24 ± 0.0941 E-score
18 | AGTAATCG | 0.296 ± 0.00931 E-score
19 | ACGATTTC | 0.411 ± 0.0236 E-score
20 | AATCTGTC | 0.391 ± 0.00978 E-score
21 | CAATCTGA | 0.375 ± 0.0502 E-score
22 | ATTTCTCC | 0.242 ± 0.0333 E-score
23 | CACCGATA | 0.256 ± 0.0751 E-score
24 | AATACGAT | 0.294 ± 0.0273 E-score
25 | AACCAGAT | 0.301 ± 0.00304 E-score

Row | Sequence | binding signal
26 | ATTCTTCC | 0.221 ± 0.0993 E-score
27 | AAGATTAT | 0.288 ± 0.039 E-score
28 | CAGATTTA | 0.276 ± 0.0107 E-score
29 | AAATTCGG | 0.227 ± 0.0723 E-score
30 | ATCGTAAC | 0.244 ± 0.00995 E-score
31 | ATTGCACG | 0.251 ± 0.046 E-score
32 | AATCCGGG | 0.368 ± 0.0574 E-score
33 | AGAGGAAT | 0.21 ± 0.0368 E-score
34 | ATATCTAA | 0.417 ± 0.0517 E-score
35 | AGTATTTG | 0.208 ± 0.054 E-score
36 | AAATCTTG | 0.4213 ± 0.00314 E-score
37 | ACAATCTA | 0.3803 ± 0.00317 E-score
38 | AGATTCCA | 0.433 ± 0.0111 E-score
39 | ATTTCTCA | 0.248 ± 0.108 E-score
40 | CAATCTCC | 0.349 ± 0.0541 E-score
41 | ATACGCGC | 0.223 ± 0.0538 E-score
42 | AAGGATTA | 0.278 ± 0.0334 E-score
43 | AATATAGA | 0.271 ± 0.00595 E-score
44 | AATCCCGC | 0.335 ± 0.0716 E-score
45 | AGAATCCT | 0.439 ± 0.00609 E-score
46 | CAAAAATC | 0.399 ± 0.00565 E-score
47 | ACGATCGC | 0.252 ± 0.0832 E-score
48 | ATCTCTAC | 0.297 ± 0.0234 E-score
49 | AGATCTTG | 0.373 ± 0.0461 E-score
50 | ATCTTCAC | 0.352 ± 0.00871 E-score

Row | Sequence | binding signal
51 | AAAATCCT | 0.433 ± 0.0284 E-score
52 | AATCGGCA | 0.245 ± 0.0624 E-score
53 | AGAAATCT | 0.465 ± 0.00635 E-score
54 | ACAAAAAT | 0.238 ± 0.045 E-score
55 | AGGATTCG | 0.352 ± 0.0252 E-score
56 | ATCTATGA | 0.247 ± 0.0113 E-score
57 | AGATTTCG | 0.4861 ± 0.00274 E-score
58 | AGCGAATC | 0.4592 ± 0.00447 E-score
59 | CAAATTAC | 0.275 ± 0.0131 E-score
60 | AGGGAAAT | 0.334 ± 0.0487 E-score
61 | AGGATATC | 0.469 ± 0.00696 E-score
62 | ATTCTTAG | 0.253 ± 0.0124 E-score
63 | ATGCAAAT | 0.299 ± 0.0135 E-score
64 | AAGATACG | 0.319 ± 0.0229 E-score
65 | AATTCCCC | 0.225 ± 0.0402 E-score
66 | AGATATAC | 0.241 ± 0.00443 E-score
67 | ACAATCTC | 0.373 ± 0.047 E-score
68 | AATTCCCG | 0.27 ± 0.108 E-score
69 | ATCTGGAG | 0.225 ± 0.0674 E-score
70 | ACGATATC | 0.444 ± 0.0119 E-score
71 | ATCCGGTG | 0.295 ± 0.0985 E-score
72 | ATCCGTTA | 0.315 ± 0.0322 E-score
73 | AGGATTTG | 0.383 ± 0.0174 E-score
74 | AATCTCAC | 0.394 ± 0.0342 E-score
75 | AGATCCAG | 0.261 ± 0.0749 E-score

Row | Sequence | binding signal
76 | ATTTCCGC | 0.333 ± 0.0224 E-score
77 | AAGATATA | 0.3097 ± 0.00108 E-score
78 | AGGAGGAT | 0.244 ± 0.0559 E-score
79 | ATCCCACA | 0.234 ± 0.0752 E-score
80 | AATCAATT | 0.213 ± 0.116 E-score
81 | ATCTTCTC | 0.311 ± 0.013 E-score
82 | ACGAAATC | 0.477 ± 0.0103 E-score
83 | ATTACACA | 0.31 ± 0.0413 E-score
84 | ATTTTCCC | 0.304 ± 0.0203 E-score
85 | ACGATACG | 0.207 ± 0.012 E-score
86 | ATCTTCCA | 0.319 ± 0.0516 E-score
87 | ATCCTGTG | 0.205 ± 0.0418 E-score
88 | AGGATCGC | 0.357 ± 0.0151 E-score
89 | AGATTCTA | 0.4515 ± 0.00133 E-score
90 | ATCTCACC | 0.317 ± 0.00666 E-score
91 | ACAAATCG | 0.297 ± 0.0369 E-score
92 | ACGGGAAT | 0.324 ± 0.00778 E-score
93 | ATTCTCCA | 0.31 ± 0.0567 E-score
94 | ATAGTAAT | 0.315 ± 0.0567 E-score
95 | ATTTTCCA | 0.294 ± 0.00656 E-score
96 | AAATGGAT | 0.235 ± 0.0673 E-score
97 | ATTCAGGA | 0.206 ± 0.0808 E-score
98 | ACGCGAAT | 0.244 ± 0.0302 E-score
99 | ATTATTTC | 0.219 ± 0.0605 E-score
100 | AAAAATAT | 0.3 ± 0.0471 E-score

Row | Sequence | binding signal
101 | AGATATAG | 0.225 ± 0.0489 E-score
102 | AGTAAATC | 0.241 ± 0.0671 E-score
103 | AAAATATC | 0.406 ± 0.00752 E-score
104 | AATTATCC | 0.204 ± 0.00884 E-score
105 | ATTTAGAA | 0.279 ± 0.0333 E-score
106 | AGAATTAC | 0.23 ± 0.0195 E-score
107 | AGATTACC | 0.459 ± 0.0174 E-score
108 | AACAGATC | 0.305 ± 0.0266 E-score
109 | CAAGATTA | 0.314 ± 0.00322 E-score
110 | ATCTGAGC | 0.219 ± 0.0796 E-score
111 | CAAAATCG | 0.386 ± 0.0304 E-score
112 | ATCTTTTG | 0.24 ± 0.0872 E-score
113 | AATCCACC | 0.382 ± 0.0151 E-score
114 | ATATGCTG | 0.258 ± 0.0732 E-score
115 | AAATCTTA | 0.44 ± 0.0386 E-score
116 | ATGGCAAT | 0.237 ± 0.0667 E-score
117 | AGGATCCA | 0.237 ± 0.027 E-score
118 | ATATCGTC | 0.328 ± 0.0135 E-score
119 | ATCCAGTG | 0.221 ± 0.123 E-score
120 | ATACTCAT | 0.264 ± 0.0418 E-score
121 | ATCCGCTG | 0.261 ± 0.0225 E-score
122 | ATTTGCTC | 0.253 ± 0.0795 E-score
123 | ATCTAGAC | 0.287 ± 0.00928 E-score
124 | ATAGCAAT | 0.321 ± 0.015 E-score
125 | AAATCCAT | 0.422 ± 0.0113 E-score

Row | Sequence | binding signal
126 | AGTAATCC | 0.369 ± 0.00994 E-score
127 | AATCTTGC | 0.3479 ± 0.00119 E-score
128 | ATTACGTG | 0.343 ± 0.0114 E-score
129 | ATTCTGTA | 0.271 ± 0.104 E-score
130 | ATCCAATC | 0.254 ± 0.066 E-score
131 | CAATCTGC | 0.305 ± 0.0551 E-score
132 | AATTCTGC | 0.204 ± 0.0116 E-score
133 | AGATATCA | 0.434 ± 0.0219 E-score
134 | AGATTGCG | 0.4943 ± 0.000727 E-score
135 | AAGATATG | 0.352 ± 0.0302 E-score
136 | AATCCGAT | 0.432 ± 0.00878 E-score
137 | AATATTTA | 0.216 ± 0.021 E-score
138 | ATAATATC | 0.347 ± 0.0287 E-score
139 | ATCTGCTA | 0.331 ± 0.0558 E-score
140 | AAAATCAG | 0.381 ± 0.0189 E-score
141 | ATTTTGCA | 0.238 ± 0.0203 E-score
142 | AAATATGC | 0.234 ± 0.0807 E-score
143 | ATATACAG | 0.262 ± 0.0848 E-score
144 | ATTACCGC | 0.289 ± 0.0145 E-score
145 | AAATCATG | 0.332 ± 0.0128 E-score
146 | AGGATTCC | 0.448 ± 0.00523 E-score
147 | ATATCAGG | 0.305 ± 0.00775 E-score
148 | AGATTTCC | 0.4969 ± 0.000664 E-score
149 | AATAGATC | 0.247 ± 0.0558 E-score
150 | AATCATAT | 0.28 ± 0.0597 E-score

Row | Sequence | binding signal
151 | AAATCGCA | 0.3786 ± 0.00224 E-score
152 | ATCCGCAC | 0.284 ± 0.0333 E-score
153 | ATTTGGTG | 0.213 ± 0.0582 E-score
154 | AGATCTGG | 0.364 ± 0.0182 E-score
155 | ATAAAAAT | 0.292 ± 0.0292 E-score
156 | ATTCCCAG | 0.291 ± 0.0505 E-score
157 | AATCCAAC | 0.348 ± 0.0137 E-score
158 | AATCCGAA | 0.406 ± 0.0054 E-score
159 | AATATCTG | 0.423 ± 0.0344 E-score
160 | ATTATCCG | 0.279 ± 0.01 E-score
161 | ATCTCACG | 0.2 ± 0.0565 E-score
162 | AAATTACC | 0.252 ± 0.0504 E-score
163 | AAAATCCA | 0.454 ± 0.016 E-score
164 | ATATCGCA | 0.355 ± 0.0163 E-score
165 | AATTACGT | 0.26 ± 0.0756 E-score
166 | CAAAATAA | 0.205 ± 0.0749 E-score
167 | ACCGGAAT | 0.243 ± 0.0509 E-score
168 | ATCTTGTA | 0.28 ± 0.00362 E-score
169 | ATCCTAAC | 0.254 ± 0.069 E-score
170 | AGATACCG | 0.364 ± 0.0644 E-score
171 | ATATCGAC | 0.32 ± 0.00903 E-score
172 | AAGATCGA | 0.225 ± 0.00987 E-score
173 | ATTTTTCA | 0.253 ± 0.137 E-score
